Shown are actives, neighbours in structure and some others; about 8.3% of the full set was active somewhere.
Lassa entry inh: qHTS for Inhibitors of binding or entry into cells for Lassa Virus | Lassa virus pseudotype entry inhibition, cell reporter | Potency, µM (series often up to 37.9 µM), for the others: at the top dose activity change, negative = inhibition, most hits filed as inhibitors | actives 1.2% (n = 300,000) | AID 540256, 2011; calls by dose curve; tested in HEK293 cells; note: potency is the fitted concentration of half-maximal effect; nearly all actives have a fitted effect of over 50% in size
HCMV inh: qHTS Assay for inhibitors of the human cytomegalovirus (HCMV); actives 4.5% (n = 410,000); HFF cells, HCMV-luciferase reporter, 72 h; active compounds read low; activity change, negative = inhibition, % at 57.5 µM; in the data active = activity change below about -60%; inconclusive = no clear call, values can overlap the other calls; inactive = above about -39%
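Human foreskin fibroblasts infected with luciferase-reporter HCMV at MOI 1 PFU/cell, compounds at two doses. Luciferase measured 72 h post infection; normalized to buffer-only basal and Salinomycin (10uM) controls.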
FMDV antiviral: High Throughput Screening for Foot and Mouth Disease Virus Antivirals. FMDV antiviral cell-based qHTS. Potency, µM (doses to about 57.9 µM), for the others: top-dose activity change, negative = inhibition, most hits filed as inhibitors. actives 1.2% (n = 410,000); calls by dose curve; tested in HEK293T cells; note: read-out not given here; potency is the fitted concentration of half-maximal effect; nearly all actives have a fitted effect of over 45% in size
Giardia FBPA inh: qHTS Assay for Inhibitors of Fructose-1,6-bisphosphate Aldolase from Giardia Lamblia | purified Giardia FBPA | Potency, µM (highest dose often 59.6 µM), without a hit: at the highest dose activity, negative = inhibition, usual class: inhibitors | actives 0.71% (n = 290,000) | AID 2451, 2010; note: potency is the fitted concentration of half-maximal effect; nearly all actives have a fitted effect of over 55% in size
Target sequence (A8B2U2 whole entry, looked up): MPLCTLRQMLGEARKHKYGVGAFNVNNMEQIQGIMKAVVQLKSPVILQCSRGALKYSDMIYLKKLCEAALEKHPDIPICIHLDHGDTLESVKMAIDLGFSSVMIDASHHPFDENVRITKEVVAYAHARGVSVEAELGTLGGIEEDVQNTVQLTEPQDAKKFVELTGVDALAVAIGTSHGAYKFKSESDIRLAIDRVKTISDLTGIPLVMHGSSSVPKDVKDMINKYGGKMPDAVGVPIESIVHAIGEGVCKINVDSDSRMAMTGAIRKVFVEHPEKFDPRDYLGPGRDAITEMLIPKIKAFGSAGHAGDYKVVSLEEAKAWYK
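40 nM FBPA preincubated 10 min at RT with compound (up to 57.5 uM final), then substrate plus GAPDH/TPI/NAD/arsenate coupling and diaphorase/resazurin added. Fluorescence read after 20 min at RT, 525/598 nm.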
HCV inhibitor: qHTS Assay for Inhibitors of Hepatitis C Virus (HCV). Huh7.5.1 HCVcc-Cre infection, luciferase reporter, 44 h. Potency, µM (titrated, usually from 41.8 µM), without a hit: at the highest dose activity change, negative = inhibition, actives largely listed as inhibitors. actives 3.4% (n = 340,000). AID 651820, 2012; note: potency is the fitted concentration of half-maximal effect
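After 44 h co-culture of compound, cells and HCVcc-Cre (~0.5 moi), substrate is added for 15 min at room temperature and luciferase measured over 15 sec. Cells were seeded at 1,000/well and pre-cultured 4 h.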
Marburg entry inh: qHTS for inhibitors of binding or entry into cells for Marburg Virus. Potency, µM (highest dose often 37.8 µM), without a hit: at the highest dose activity change, negative = inhibition, actives largely listed as inhibitors. actives 1.8% (n = 300,000). AID 540276, 2011. Marburg virus pseudotyped entry inhibition, cell reporter; calls by dose curve; tested in HEK293 cells; note: potency is the fitted concentration of half-maximal effect
The depositor's hits bear a star; [ ] = dose if it differs, or a comment. Unless noted, calls come from the whole dose curve; as a rule, active = well fitted curve in the direction sought with a large enough effect; inconclusive = small, poorly fitted or top-dose-only effect, or another doubt; inactive = no such curve, though single readings can be large; an effect the other way counts as inactive or inconclusive. % is set by controls: 0 for no effect and ±100 for the full control effect.

For O=C(CCCSc1nc2ccccc2[nH]1)N1CCN(c2ccccc2)CC1 the results were Lassa entry inh -31%, HCMV inh -16, FMDV antiviral inconclusive, Giardia FBPA inh 11%, HCV inhibitor inconclusive and Marburg entry inh inconclusive.
Screening CC(C)CC(NC(=O)OCc1ccccc1)C(=O)NC(Cc1ccccc1)C(=O)CCl (centres undefined) returned Lassa entry inh inconclusive, HCMV inh -6, FMDV antiviral 25µM*, HCV inhibitor inconclusive and Marburg entry inh inconclusive.
For COc1cc(C(=O)Nc2cccc(NC(=O)c3ccccc3)c2)cc(OC)c1OC the results were HCMV inh 15, FMDV antiviral -3%, Giardia FBPA inh 8% and HCV inhibitor inconclusive.
`O=C(c1ccc(CNS(=O)(=O)c2ccccc2)cc1)N1CCN(Cc2ccccc2)CC1` gave Lassa entry inh inconclusive, HCMV inh -76*, FMDV antiviral inconclusive, Giardia FBPA inh 5%, HCV inhibitor 11µM* and Marburg entry inh inconclusive.
Screening CCc1ccc(Nc2nnc(SCC(=O)Nc3sccc3C(N)=O)s2)cc1 returned Lassa entry inh inconclusive, HCMV inh 8, FMDV antiviral inconclusive, Giardia FBPA inh 1%, HCV inhibitor inconclusive and Marburg entry inh inconclusive.
`O=C1N=C(N2CCCCC2)S/C1=C\c1ccccc1F` gave Lassa entry inh -26%, HCMV inh 14, FMDV antiviral 86%, Giardia FBPA inh 9%, HCV inhibitor -23% and Marburg entry inh inconclusive.
`Cc1cc(-c2csc(N)n2)c(C)n1CCc1ccccc1` gave Lassa entry inh -15%, HCMV inh -18, FMDV antiviral 11µM*, Giardia FBPA inh 0%, HCV inhibitor inconclusive and Marburg entry inh inconclusive.
Screening CCOC(=O)C1(CCOc2ccccc2)CCN(Cc2cccc(OCCO)c2)CC1 returned Lassa entry inh -17%, HCMV inh 62, FMDV antiviral inconclusive, Giardia FBPA inh 5%, HCV inhibitor -23% and Marburg entry inh inconclusive.
For CCOC(=O)N1CCc2c(sc3c2c(=O)n(CCc2ccccc2)c(=O)n3CC(=O)Nc2ccccc2C)C1 the results were Lassa entry inh 0%[46.1 µM], HCMV inh -35, FMDV antiviral -14% and Marburg entry inh -10%[46.1 µM].
CC(=O)c1ccccc1NC(C(=O)Nc1c(C)cccc1C)C1CCCC1 (centres undefined) was read as HCMV inh -5.
For O=C(OCc1cccc([N+](=O)[O-])c1)c1cccnc1Cl the results were Lassa entry inh 14%[46.1 µM], HCMV inh 8, FMDV antiviral 10%, HCV inhibitor 6% and Marburg entry inh 1%[46.1 µM].
Screening C[C@@H]1CCC2[C@](C)(CO)[C@@H](O)CC[C@]2(C)[C@]12CCC(CO)(CCO)O2 (some centres undefined) returned FMDV antiviral -7% and Giardia FBPA inh 0%.
For CCOc1ccccc1/C=N/NC(=O)c1cccc(S(=O)(=O)N(CC)CC)c1 the results were Lassa entry inh 5%[46.1 µM], HCMV inh 11, FMDV antiviral 0%, Giardia FBPA inh inconclusive, HCV inhibitor -12% and Marburg entry inh 17%[46.1 µM].
`CC1CC(C)CN(S(=O)(=O)c2ccccc2[N+](=O)[O-])C1` (centres undefined) gave Lassa entry inh 2%, HCMV inh -72*, FMDV antiviral -10%, Giardia FBPA inh -3%, HCV inhibitor 5% and Marburg entry inh -13%.
For COC(=O)C1=C[C@@H](C(=O)OC)[C@@H]2C3=C(C(=O)C2(C)C)[C@H](C)n2c(=O)n(C)c(=O)n2[C@@H]3C1 the results were Giardia FBPA inh 1%.
`Cc1ccc(S(=O)(=O)N(C)c2cccc3c2S(=O)(=O)N([C@H](C)c2ccccc2)C[C@@H](COCc2ccccc2)O3)cc1` gave HCMV inh -65*.
For CCOc1ccc(CCNC(=O)Cn2ccc3cc(S(=O)(=O)N4CCCCCC4)ccc32)cc1 the results were Lassa entry inh -15%[46.1 µM], HCMV inh -14 and FMDV antiviral 0%.
For O=C(CSc1nnc(Cn2nnc3ccccc32)o1)N(Cc1ccc(Cl)cc1)c1ccccc1 the results were Lassa entry inh inconclusive, HCMV inh -2, FMDV antiviral inconclusive, Giardia FBPA inh -4%, HCV inhibitor 6.3µM* and Marburg entry inh 6.3µM*.
Screening C[C@@H]1CN(C(=O)OC(C)(C)C)CCN1c1ccc(N2CC[C@@H](O)C2)c(C#N)c1 returned HCMV inh -6.
COc1ccc2cc(CN(Cc3ccco3)Cc3nnnn3C3CCCCC3)c(=O)[nH]c2c1 was read as Lassa entry inh inconclusive, HCMV inh -84*, FMDV antiviral -14%, Giardia FBPA inh -8%, HCV inhibitor inconclusive and Marburg entry inh inconclusive.
For CC(C)CC(COCc1ccc(Cl)cc1)N1CCN(C(=O)c2ccc(Cl)cc2Cl)CCC1=O (centres undefined) the results were Lassa entry inh 15µM*, HCMV inh 2, FMDV antiviral -16%, Giardia FBPA inh -7%, HCV inhibitor inconclusive and Marburg entry inh inconclusive.
`CC(=O)c1ccc(NC(=O)CCc2c(C)nc3c(c2C)c(=O)n(C)c(=O)n3C)cc1` gave Lassa entry inh 11%[46.1 µM], HCMV inh 9, FMDV antiviral 21% and Marburg entry inh inconclusive.
For O=[N+]([O-])c1ccc(N2CCOCC2)c2cccnc12 the results were HCMV inh 5, FMDV antiviral -15%, Giardia FBPA inh -9% and HCV inhibitor -4%.
Screening Cc1cc(NCCCN)nc(-c2ccccc2O)n1 returned Lassa entry inh inconclusive, HCMV inh 68, FMDV antiviral 24%, Giardia FBPA inh 2%, HCV inhibitor 10µM* and Marburg entry inh -1%.
C=C(CN(C)C)C(=O)c1ccc(OC2OC(COC(C)=O)C(OC(C)=O)C(OC(C)=O)C2OC(C)=O)cc1 (centres undefined) was read as Lassa entry inh inconclusive, HCMV inh 6, FMDV antiviral 10µM*, HCV inhibitor inconclusive and Marburg entry inh inconclusive.
For Cc1cccc2cc3c(N)c(C(=O)Nc4ccc(N5CCOCC5)cc4)sc3nc12 the results were Lassa entry inh 13µM*, HCMV inh -19, Giardia FBPA inh 0%, HCV inhibitor 4µM* and Marburg entry inh inconclusive.
Screening CCOCCn1ccc2c(OCC(=O)Nc3ccc(C(N)=O)cc3)cccc2c1=O returned Lassa entry inh -7%[46.1 µM], HCMV inh 25 and FMDV antiviral -12%.
`Cn1cc(CN2CCCC(C(=O)c3cc(F)ccc3F)C2)c2ccccc21` (centres undefined) gave Lassa entry inh inconclusive, HCMV inh -30, FMDV antiviral 6%, Giardia FBPA inh -1%, HCV inhibitor -19% and Marburg entry inh 10µM*.
COc1ccc(C(=O)CCC(=O)N2CCN(c3cc(C)ccc3C)CC2)cc1 was read as HCMV inh inconclusive, FMDV antiviral inconclusive, Giardia FBPA inh 0% and HCV inhibitor 10µM*.
For CCn1c2ccccc2c2cc(/C=N/NC(=O)c3ccncc3)ccc21 the results were Lassa entry inh 5.6µM*, HCMV inh 6, FMDV antiviral -23%, Giardia FBPA inh -15%, HCV inhibitor inconclusive and Marburg entry inh inconclusive.

Screening data as filed in PubChem BioAssay.
